“And” between values parts separate entries of the source, which are not always exact repeats. Identical values can stand only once. Inconclusive results are not listed. Values without a mark were called inactive. The source made the active and inactive calls. Calls come from the whole dose curve; as a rule, active = well fitted curve in the direction sought with a large enough effect; inconclusive = small, poorly fitted or top-dose-only effect, or another doubt; inactive = no such curve, though single readings can be large; an effect the other way counts as inactive or inconclusive.

One assay has as its system TAB109. The assay is described as follows: qHTS profiling for inhibitors of Plasmodium falciparum proliferation (AID 504749).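 Note: 0% = DMSO vehicle and full inhibition = artemisinin control; nearly all actives have a fitted effect of over 60% in size.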 To be noted: P. falciparum in erythrocytes, SYBR Green DNA, 72 h; series mostly up to 28.7 µM. The method in brief: (§1)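 P. falciparum-infected erythrocytes (0.3% parasitemia, 2.5% hematocrit final) were exposed to compounds for 72 h at 37 C in 5% CO2, then lysed with SYBR Green buffer overnight at room temperature; parasite DNA fluorescence was normalized to artemisinin and DMSO controls.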

In another assay the test system is TAB113. The assay is described as above. To be noted: P. falciparum in erythrocytes, SYBR Green DNA, 72 h; series mostly up to 28.7 µM. The method in brief:
as §1

The next assay has as its system TAB165. Described as above. To be noted: P. falciparum in erythrocytes, SYBR Green DNA, 72 h; series mostly up to 28.7 µM. In a few lines: as §1
Assay [1] has as its system CRL-7250. The assay is described as follows: Cytotoxic Profiling of Annotated Libraries Using Quantitative High-Throughput Screening (AID 1296008). For max response: % is set by controls: 0 for no effect and ±100 for the full control effect. Note: nearly all actives have a fitted effect of over 60% in size. Note: potency is the fitted concentration of half-maximal effect. To be noted: Five cell lines viability, CellTiter-Glo ATP luminescence, 48-72 h; max response: hits give low values. In a few lines: (§2)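 Compounds were pin-transferred onto cells and incubated 48 or 72 hr at 37 degree Celsius, 95% humidity. CellTiter-Glo was added, plates sat 10 min at room temperature, then ATP-coupled luminescence was imaged as the viability read-out.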

For assay [2], the system named is HaCat. The assay is described as above. To be noted: Five cell lines viability, CellTiter-Glo ATP luminescence, 48-72 h; max response: hits give low values. In a few lines: as §2
A further assay relates to KB-3-1. The description is as above. The conditions noted are these: Five cell lines viability, CellTiter-Glo ATP luminescence, 48-72 h; max response: hits give low values. The method in brief:
as §2

The test system of assay [3] is NIH3T3. The description is as above. The conditions noted are these: Five cell lines viability, CellTiter-Glo ATP luminescence, 48-72 h; max response: hits give low values. The method in brief:
as §2

Assay [4] deals with HACAT. The assay is described as follows: qHTS assay to identify novel small-molecules to repurpose for Merkel cell carcinoma treatment (AID 1296009). Note: nearly all actives have a fitted effect of over 60% in size. Note: potency is the fitted concentration of half-maximal effect. The conditions noted are these: MCC and control cell lines, CellTiter-Glo viability, 72 h; at 44.8 µM (top of the series) unless noted. The method in brief: (§3)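 Cells exposed to NPC (8-point) and MIPE (11-point) compound dilutions for 72 hr at 37 degree celsius; viability read by CellTiter-Glo luminescence, normalized to no-cell and DMSO in-plate controls.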

The subject of a further assay is MCC-13. The assay is described as above. The conditions noted are these: MCC and control cell lines, CellTiter-Glo viability, 72 h; series mostly up to 46 µM. The method in brief:
as §3

Another assay has as its system MKL-1. The description is as above. The conditions noted are these: MCC and control cell lines, CellTiter-Glo viability, 72 h; series mostly up to 46 µM. The method in brief:
as §3

A further assay concerns MKL-2. The description is as above. The conditions noted are these: MCC and control cell lines, CellTiter-Glo viability, 72 h; series mostly up to 46 µM. In a few lines: as §3
For assay [5], the system named is NIH3T3. The assay is described as above. The conditions noted are these: MCC and control cell lines, CellTiter-Glo viability, 72 h; at 44.8 µM (top of the series) unless noted. In a few lines: as §3
Another assay has as its system UISO. The assay is described as above. To be noted: MCC and control cell lines, CellTiter-Glo viability, 72 h; series mostly up to 46 µM. The method in brief:
as §3

Another assay concerns WaGa. Described as above. The conditions noted are these: MCC and control cell lines, CellTiter-Glo viability, 72 h; series mostly up to 46 µM. The method in brief:
as §3

A further assay concerns C33A. Briefly: Primary qHTS to identify gynecologic anti-cancer compounds using libraries of approved drugs and bioactive compounds (AID 1345084). Note: % is set by controls: 0 for no effect and ±100 for the full control effect; nearly all actives have a fitted effect of over 55% in size. To be noted: Gynecologic cancer cell panel viability, ATPlite luminescence, 48 h; series mostly up to 57.5 µM. The method in brief:
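In this quantitative HTS, cell killing is estimated from loss of ATP-dependent luciferase light. Cells see five compound concentrations over a 48 h exposure.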

The next assay concerns HEK293. Briefly: Cytotoxic Profiling of Annotated Libraries Using Quantitative High-Throughput Screening (AID 1296008). For max response: % is set by controls: 0 for no effect and ±100 for the full control effect. Note: nearly all actives have a fitted effect of over 60% in size. Note: potency is the fitted concentration of half-maximal effect. The conditions noted are these: Five cell lines viability, CellTiter-Glo ATP luminescence, 48-72 h; max response: hits give low values. In a few lines:
as §2

The next assay deals with MCC-26. Briefly: qHTS assay to identify novel small-molecules to repurpose for Merkel cell carcinoma treatment (AID 1296009). Note: nearly all actives have a fitted effect of over 60% in size. Note: potency is the fitted concentration of half-maximal effect. The conditions noted are these: MCC and control cell lines, CellTiter-Glo viability, 72 h; series mostly up to 46 µM. The method in brief: as §3
Assay [6] concerns CRL-7250. The assay is described as above. The conditions noted are these: MCC and control cell lines, CellTiter-Glo viability, 72 h; series mostly up to 44.8 µM. In a few lines: as §3
A further assay has as its system W2. The assay is described as follows: qHTS profiling for inhibitors of Plasmodium falciparum proliferation (AID 504749).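 Note: 0% = DMSO vehicle and full inhibition = artemisinin control; nearly all actives have a fitted effect of over 60% in size.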 The conditions noted are these: P. falciparum in erythrocytes, SYBR Green DNA, 72 h; series mostly up to 28.7 µM. The method in brief:
as §1

A further assay deals with HEK293T. The assay is described as follows: qHTS assay to identify novel small-molecules to repurpose for Merkel cell carcinoma treatment (AID 1296009). Note: nearly all actives have a fitted effect of over 60% in size. Note: potency is the fitted concentration of half-maximal effect. The conditions noted are these: MCC and control cell lines, CellTiter-Glo viability, 72 h; at 44.8 µM (top of the series). In a few lines: as §3

For `CC(C)(N)Cc1ccc(Cl)cc1`, the Potency result with TAB109, in the assay with TAB113, in the assay with TAB165, in the assay with MCC-13, in the assay on MKL-1 and in the assay with MKL-2 was “inactive” throughout. Moreover, the Potency entry with UISO, with WaGa and with C33A was “inactive” throughout. For the same compound, the max response in the assay with CRL-7250 [1] was 0.791%; in the assay with KB-3-1 it was -1.79%. Besides, the compound was classed as inactive with HaCat [2], in the assay with NIH3T3 [3], in the assay on HACAT [4] and in the assay on NIH3T3 [5].
Take `CNC(=O)N1N=C(c2ccc(N)cc2)c2cc3c(cc2CC1C)OCO3` (stereo not drawn): the Potency is 23.1 µM (active) in the assay with HEK293, 7.43 µM (active) in the assay on MKL-2 and 16.6 µM (active) in the assay on WaGa. In addition, the max response in the assay on HaCat [2] was -13.3% and -0.52%; in the assay with NIH3T3 [3] it was -39.3%. Besides, the Potency entry with MKL-1 and with C33A was “inactive” throughout.
`C=C1C[C@@H]2[C@H](CC[C@]3(C)C(=O)CC[C@@H]23)[C@@]2(C)C=CC(=O)C=C12`: the max response in the assay with KB-3-1 was -16.4%. In addition, the Potency result in the assay on MCC-13, in the assay with MCC-26, with UISO and with C33A was “inactive” each time. For the same compound, the Potency with MKL-2 is 13.3 µM (active).
`CC(C)=CCOc1c2occc2cc2ccc(=O)oc12`: the max response was -11.3% with CRL-7250 [1], -18.5% with KB-3-1 and -0.907% in the assay on NIH3T3 [3]. Further, the call with HaCat [2] and with HACAT [4] was inactive. Also, the Potency entry in the assay on MCC-13, in the assay with MKL-1, with MKL-2, with UISO, in the assay with WaGa and with C33A was “inactive” throughout.
Consider `CCCNCC(O)COc1ccccc1C(=O)CCc1ccccc1` (stereo not drawn), for which, in the assay with CRL-7250 [6], the compound was classed as inactive.
Same read-out and setting: with `CCN(CC)CCCC(C)Nc1ccnc2cc(Cl)ccc12` (stereo not drawn) the entry was “inactive [at 9.27 µM]”.
Take `c1ccc2c(c1)OCC(C1=NCCN1)O2` (stereo not drawn): the Potency result in the assay with TAB109, in the assay with TAB113 and in the assay on TAB165 was “inactive” throughout. In addition, the Potency in the assay on CRL-7250 [1] was 23.7 µM (active); in the assay with NIH3T3 [3] it was 15 µM (active); in the assay on MKL-1, 26.6 µM (active); in the assay with MKL-2, 5.96 µM (active). In addition, the max response in the assay on KB-3-1 was 29.1%.
For `CC[N+]1(C)CCCC(OC(=O)C(O)(c2ccccc2)c2ccccc2)C1` (stereo not drawn), the Potency entry in the assay with TAB109, in the assay on TAB113, in the assay on TAB165, with W2, in the assay with MCC-13 and in the assay with MCC-26 was “inactive” each time. The Potency result in the assay with MKL-1, in the assay with MKL-2, in the assay on UISO, with WaGa and in the assay on C33A was “inactive” each time. The max response with CRL-7250 [1] was 2.5%; in the assay with HaCat [2] it was 1.89%; in the assay with KB-3-1, 3.82%. Also, the compound was called inactive with NIH3T3 [3] and with NIH3T3 [5].
As for `C#CCOC(C(=O)OCCN(C)C)(c1ccccc1)c1ccccc1`, the Potency result with TAB113, in the assay on TAB165, in the assay on MCC-13, with MKL-1, in the assay with MKL-2 and with UISO was “inactive” each time. Further, the Potency entry in the assay on WaGa and in the assay with C33A was “inactive” each time. Besides, the results for the max response in the assay on CRL-7250 [1] and with KB-3-1 were -6.32% and -0.159%, respectively. In addition, the compound was classed as inactive with HaCat [2], in the assay on NIH3T3 [3], in the assay on HACAT [4] and in the assay with NIH3T3 [5].
Take `COc1ccccc1N1CCNCC1`: the Potency entry with TAB109, with TAB113, in the assay with TAB165, in the assay on W2, in the assay with MCC-13 and in the assay on MCC-26 was “inactive” throughout. In addition, the Potency result in the assay on MKL-1, with MKL-2, with UISO, in the assay with WaGa and with C33A was “inactive” throughout. Moreover, the compound was called inactive in the assay with HEK293, in the assay with HaCat [2], in the assay on HACAT [4] and in the assay on HEK293T. The max response with KB-3-1 is -11%; in the assay with NIH3T3 [3], -4.83%.
For `Nc1cc(-c2ccncc2)c[nH]c1=O`, in the assay on CRL-7250 [6], the result was inactive.
For the compound `CC[C@@H](CO)NC(=O)[C@@H]1C=C2c3cccc4[nH]cc(c34)C[C@H]2N(C)C1`, the Potency entry in the assay on TAB109, in the assay with TAB113, in the assay with TAB165, with W2, with MCC-13 and with MKL-1 was “inactive” each time. The Potency result in the assay with MKL-2, in the assay with UISO, with WaGa and in the assay with C33A was “inactive” throughout. The max response in the assay with CRL-7250 [1] was -1.45%; with HaCat [2], -5.68%; with KB-3-1, 37.2%; with NIH3T3 [3], -3.83%.
For the compound `CO[C@]12CC[C@@]3(C[C@@H]1[C@](C)(O)C(C)(C)C)[C@@H]1Cc4ccc(O)c5c4[C@@]3(CCN1CC1CC1)[C@H]2O5`, the Potency with HEK293 was 21.5 µM (active); in the assay with MCC-13, 53.9 µM (active); in the assay on MKL-2, 34 µM (active); in the assay on UISO, 24.1 µM (active).
With `CCN(CC)CCOC(=O)C(O)(c1ccccc1)c1ccccc1`, the Potency entry in the assay on TAB109, in the assay on TAB113, in the assay on TAB165, with MCC-13, in the assay on MKL-1 and with MKL-2 was “inactive” throughout. Besides, the Potency result in the assay with UISO, in the assay on WaGa and in the assay with C33A was “inactive” throughout. Moreover, the max response with CRL-7250 [1] is -0.239%; with HaCat [2] it was -11%; with KB-3-1 it was -1.34%. Besides, the outcome in the assay with NIH3T3 [3] and in the assay with NIH3T3 [5] was inactive.
Regarding `O=C(c1ccc(OCCN2CCCCC2)cc1)c1c(-c2ccc(O)cc2)sc2cc(O)ccc12`, in the assay with CRL-7250 [6], the compound was classed as inactive.
Take `CC(=O)OCC(CCn1cnc2cnc(N)nc21)COC(C)=O`: the outcome in the assay with CRL-7250 [6] was inactive.
Turning to `Cc1cccc(C)c1OCC(C)N` (stereo not drawn), the result with CRL-7250 [6] was inactive.
Regarding `C[C@@H]1[C@@H](CC(C[C@H]2O[C@@H]3O[C@]4(C)CC[C@@H]5[C@H](C)CC[C@@H]([C@H]2C)[C@@]35OO4)C[S+](=O)([O-])c2ccc(COC(=O)N(C)C)cc2)O[C@@H]2O[C@]3(C)CC[C@H]4[C@H](C)CC[C@@H]1[C@@]24OO3` (stereo partly drawn), the Potency was 1.32 µM (active) in the assay with KB-3-1, 1.18 µM (active) with MKL-1, 0.59 µM (active) in the assay on MKL-2 and 0.526 µM (active) in the assay on UISO. Further, the Potency result in the assay on MCC-26 is “inactive”.
Take `CCCNC(=O)NS(=O)(=O)c1ccc(Cl)cc1`: the call in the assay on CRL-7250 [6] was inactive.
Take `COc1ccc2c(c1OC)CN1CCc3cc4c(cc3C1C2)OCO4` (stereo not drawn): the Potency in the assay on HEK293 is 9.44 µM (active) and 935 nM (active); in the assay on MKL-1 it was 11.9 µM (active); in the assay on MKL-2, 20.9 µM (active); in the assay with WaGa, 16.6 µM (active). The max response is 1.37% with HaCat [2]; -7.53% and -10% with KB-3-1; -8.93% in the assay on NIH3T3 [3]. The compound was classed as inactive in the assay with HaCat [2] and with HACAT [4]. In the assay with MCC-13, the Potency entry is “inactive”.

For the origin of these results see PubChem BioAssay (NCATS).
